Experiments:
Settings in all cases: Compound Concentration (nM):1000
GRK1 = system: GRK1
GRK2 = system: T1, GRK2
T1 construct: gene ADRBK1

GRK3 = system: T2, GRK3
T2 construct: gene ADRBK2

GRK4 = system: GRK4
GRK7 = system: GRK7
GSK3A = system: GSK3A
GSK3B = system: GSK3B
HASPIN = system: T3, HASPIN
T3 construct: gene GSG2

HCK = system: HCK
HIPK1 = system: HIPK1
HIPK2 = system: HIPK2
HIPK3 = system: HIPK3
HIPK4 = system: HIPK4
HPK1 = system: T4, HPK1
T4 construct: gene MAP4K1

HUNK = system: HUNK
ICK = system: ICK
IGF1R = system: IGF1R
IKK-alpha = system: T5, IKK-alpha
T5 construct: gene CHUK

IKK-beta = system: T6, IKK-beta
T6 construct: gene IKBKB

IKK-epsilon = system: T7, IKK-epsilon
T7 construct: gene IKBKE
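Also: KINOMEscan scanMAX binding as percent activity remaining versus control; lower means stronger binding.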

Structure (SMILES) | Percent Control (GRK1) [%] | Percent Control (GRK2) [%] | Percent Control (GRK3) [%] | Percent Control (GRK4) [%] | Percent Control (GRK7) [%] | Percent Control (GSK3A) [%] | Percent Control (GSK3B) [%] | Percent Control (HASPIN) [%] | Percent Control (HCK) [%] | Percent Control (HIPK1) [%] | Percent Control (HIPK2) [%] | Percent Control (HIPK3) [%] | Percent Control (HIPK4) [%] | Percent Control (HPK1) [%] | Percent Control (HUNK) [%] | Percent Control (ICK) [%] | Percent Control (IGF1R) [%] | Percent Control (IKK-alpha) [%] | Percent Control (IKK-beta) [%] | Percent Control (IKK-epsilon) [%]
COc1cccc(-n2ncc3c(N/N=C/c4ccncc4)ncnc32)c1 [GW784752X] | 99 | 84 | 100 | 88 | 87 | 16 | 2.5 | 75 | 100 | 28 | 33 | 23 | 54 | 100 | 95 | 64 | 100 | 98 | 94 | 100
NS(=O)(=O)c1ccc(N/N=C2\C(=O)Nc3ccc(C(=O)NCCc4c[nH]cn4)cc32)cc1 [GW300660X] | 80 | 100 | 99 | 100 | 100 | 50 | 19 | 3.6 | 100 | 25 | 7.5 | 12 | 100 | 74 | 100 | 22 | 100 | 85 | 100 | 100
CC1=C(C(=O)Nc2ccc3[nH]ncc3c2)C(c2ccc3ccccc3c2)CC(=O)N1 (centres unmarked) [GSK270822A] | 78 | 38 | 17 | 100 | 100 | 100 | 100 | 96 | 68 | 87 | 76 | 79 | 100 | 87 | 91 | 84 | 85 | 69 | 72 | 87
COc1ccc2[nH]c3c4[nH]c5ccc(OC)cc5c4c4c(c3c2c1)C(=O)NC4=O [GW296115X] | 95 | 88 | 70 | 100 | 64 | 100 | 68 | 76 | 74 | 56 | 64 | 44 | 70 | 90 | 91 | 89 | 97 | 89 | 87 | 48
O=C(Nc1n[nH]c2nc(-c3ccc(O)cc3)c(Br)cc12)C1CC1 [SB-725317] | 100 | 100 | 100 | 100 | 100 | 7.5 | 0.5 | 100 | 100 | 22 | 36 | 30 | 100 | 86 | 100 | 1 | 100 | 100 | 100 | 84
COc1cccc(-c2c[nH]c3c(N/N=C/c4ccncc4)ncnc23)c1 [GW814408X] | 100 | 100 | 100 | 62 | 100 | 0 | 1 | 51 | 91 | 29 | 53 | 27 | 59 | 70 | 73 | 33 | 100 | 87 | 100 | 100
COc1ccccc1-c1cc(/C=C2\C(=O)Nc3ncc(Br)cc32)cc(Br)c1O [GW442130X] | 100 | 100 | 100 | 100 | 63 | 100 | 100 | 100 | 100 | 66 | 100 | 100 | 92 | 99 | 69 | 81 | 100 | 100 | 100 | 100
COc1cc(/C=N/Nc2ncnc3[nH]ncc23)ccc1O [GW578748X] | 83 | 100 | 78 | 100 | 100 | 34 | 78 | 0.2 | 64 | 24 | 19 | 16 | 85 | 80 | 100 | 75 | 100 | 14 | 33 | 81
CCS(=O)(=O)c1ccc(OC)c(Nc2ncc(-c3cccc(OC)c3)o2)c1 [GW580509X] | 100 | 100 | 100 | 100 | 100 | 91 | 85 | 83 | 49 | 42 | 56 | 45 | 18 | 88 | 100 | 100 | 100 | 100 | 100 | 100
CC1=C(C(=O)Nc2ccc3[nH]ncc3c2)C(c2ccc(Cl)c(Cl)c2)CC(=O)N1 (centres unmarked) [GSK299115A] | 89 | 16 | 20 | 100 | 99 | 100 | 100 | 84 | 81 | 72 | 92 | 83 | 100 | 100 | 80 | 83 | 93 | 81 | 76 | 100
COc1cc(C=NNc2ncnc3c2cnn3-c2ccccc2)ccc1O [GW513184X] | 100 | 100 | 100 | 28 | 84 | 7.7 | 87 | 100 | 78 | 43 | 91 | 75 | 67 | 100 | 58 | 91 | 100 | 100 | 100 | 100
Cl.O=C(Nc1ccc(Oc2ccc3[nH]c(NC(=O)c4ccccc4)nc3c2)cc1)Nc1cc(C(F)(F)F)ccc1F [GW709042A] | 99 | 100 | 97 | 100 | 100 | 100 | 99 | 92 | 71 | 94 | 98 | 100 | 13 | 75 | 90 | 100 | 100 | 75 | 100 | 86
NS(=O)(=O)c1ccc(N/N=C2\C(=O)Nc3ccc(-c4cnco4)cc32)cc1 [GW276655] | 87 | 94 | 100 | 39 | 81 | 15 | 80 | 0.3 | 95 | 35 | 28 | 20 | 51 | 100 | 61 | 8.8 | 83 | 55 | 76 | 82
CC(C)COC(=O)c1ccc2c(c1)/C(=C/Nc1ccc(S(N)(=O)=O)cc1)C(=O)N2 [GW416981X] | 86 | 100 | 100 | 43 | 100 | 45 | 71 | 18 | 100 | 88 | 75 | 63 | 100 | 48 | 100 | 44 | 100 | 69 | 100 | 16
NS(=O)(=O)c1ccc(N/N=C2\C(=O)Nc3ccc(Cl)cc32)cc1 [GW280670X] | 100 | 100 | 100 | 100 | 100 | 54 | 91 | 97 | 100 | 98 | 100 | 90 | 100 | 88 | 100 | 94 | 100 | 100 | 100 | 72
CCn1c(-c2nonc2N)nc2c(C#CC(C)(C)O)nc(OCCNC)cc21.Cl [GSK949675] | 77 | 100 | 100 | 100 | 69 | 18 | 55 | 100 | 100 | 42 | 75 | 47 | 100 | 100 | 89 | 100 | 100 | 91 | 98 | 73
Cl.c1ccc(Cc2nc3ccc(Nc4ncnc5ccccc45)cc3[nH]2)cc1 [GR269666A] | 100 | 100 | 100 | 91 | 100 | 100 | 99 | 88 | 100 | 100 | 100 | 100 | 100 | 98 | 100 | 100 | 100 | 100 | 100 | 100
COc1ccc2cc(-c3c(-c4ccncc4)nc(-c4ccc(S(C)(=O)=O)cc4C)n3C)ccc2c1 [SB-633825] | 70 | 81 | 63 | 100 | 94 | 100 | 100 | 94 | 72 | 77 | 82 | 70 | 63 | 85 | 100 | 69 | 79 | 57 | 66 | 82
CN(C)CCNC(=O)Nc1ccc(N(C)c2ccnc(Nc3ccc(CS(C)(=O)=O)cc3)n2)cc1.Cl [GW830900A] | 89 | 100 | 89 | 7.1 | 96 | 100 | 85 | 100 | 100 | 88 | 94 | 81 | 85 | 30 | 55 | 70 | 100 | 100 | 97 | 100
COc1ccc2c(-c3ccnc(Nc4cccc(OC(F)(F)F)c4)n3)cnn2n1 [GW810372X] | 97 | 100 | 98 | 100 | 100 | 34 | 97 | 72 | 100 | 0.7 | 0 | 2.3 | 29 | 83 | 88 | 24 | 100 | 83 | 100 | 62
C[C@@H](Oc1cc(-n2cnc3ccc(OC4CCN(C)CC4)cc32)sc1C(N)=O)c1ccccc1Cl [GSK579289A] | 75 | 86 | 78 | 37 | 85 | 98 | 100 | 55 | 91 | 61 | 81 | 76 | 15 | 58 | 73 | 96 | 69 | 99 | 100 | 76
Cc1cc(O)cc(C)c1/C=C/c1cncc(C(N)=O)c1 [GW435821X] | 95 | 100 | 100 | 100 | 100 | 96 | 100 | 55 | 38 | 100 | 98 | 100 | 100 | 100 | 100 | 100 | 100 | 100 | 100 | 90

Source: publication PMC7826789 (International Journal of Molecular Sciences, 2021)
